# Reference: publication PMC8384837, “Expanding the binding specificity for RNA recognition by a PUF domain”
# Numbering of substitutions follows the chain as printed.
# Experiments:
# Test in all cases: yeast three-hybrid, YBZ-1, SC-Leu-His + 0.5 mM 3-AT, 4 days
# Conditions in all cases: tags: N-Gal4 AD-HA kept; label: inside an RPR1-promoter hybrid RNA with tandem MS2 sites; ssRNA
# PUM1 PUF domain R7-KHR = PUM1 PUF domain R7-KHR (Homo sapiens, UniProt Q14671 828-1176, S1079K;N1080H;E1083R)
# How it was run: (§1)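 The interaction score is the logarithmic change in variant frequency from input to selection. It uses log2, with a pseudocount of 1 for absent variants, and frequencies came from PCR-amplified, Illumina-sequenced repeat regions. The libraries were Pumilio-1 PUF domains randomized at the three base-contacting residues per repeat, co-expressed with matching RNA elements in strain YBZ-1 (LexA–MS2 coat fusion, HIS3 reporter). Plating lasted four days on SC-Leu (input) or SC-Leu-His + 0.5 mM 3-AT (selection).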
# PUM1 PUF domain R3-FYA = PUM1 PUF domain R3-FYA (Homo sapiens, UniProt Q14671 828-1176, C935F;R936Y;Q939A)
# How it was run: as §1
# PUM1 PUF domain R4-PWV = PUM1 PUF domain R4-PWV (Homo sapiens, UniProt Q14671 828-1176, N971P;H972W;Q975V)
# How it was run: as §1
# PUM1 PUF domain R4-APG = PUM1 PUF domain R4-APG (Homo sapiens, UniProt Q14671 828-1176, N971A;H972P;Q975G)
# How it was run: as §1
# PUM1 PUF domain R5-RGM = PUM1 PUF domain R5-RGM (Homo sapiens, UniProt Q14671 828-1176, C1007R;R1008G;Q1011M)
# How it was run: as §1
# PUM1 PUF domain R6-LWM = molecular target: T1, PUM1 PUF domain R6-LWM (Homo sapiens, UniProt Q14671 828-1176, N1043L;Y1044W;Q1047M)
# T1 sequence: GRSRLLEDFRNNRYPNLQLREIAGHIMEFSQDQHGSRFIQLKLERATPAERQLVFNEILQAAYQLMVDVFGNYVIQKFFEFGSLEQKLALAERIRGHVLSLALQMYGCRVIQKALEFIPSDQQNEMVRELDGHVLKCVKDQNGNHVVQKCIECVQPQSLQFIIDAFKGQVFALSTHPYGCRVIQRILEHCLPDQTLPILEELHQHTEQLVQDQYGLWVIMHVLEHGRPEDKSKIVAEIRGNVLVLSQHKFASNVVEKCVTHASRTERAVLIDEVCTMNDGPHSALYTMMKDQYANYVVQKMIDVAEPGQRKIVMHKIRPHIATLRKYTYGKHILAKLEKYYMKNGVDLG
# How it was run: as §1
# PUM1 PUF domain R6-NHW = molecular target: T2, PUM1 PUF domain R6-NHW (Homo sapiens, UniProt Q14671 828-1176, Y1044H;Q1047W)
# T2 sequence: T1 sequence with L216N, W217H, M220W
# How it was run: as §1
# PUM1 PUF domain R8-RHM = PUM1 PUF domain R8-RHM (Homo sapiens, UniProt Q14671 828-1176, N1122R;Y1123H;Q1126M)
# How it was run: as §1
# PUM1 PUF domain R3-TTE = PUM1 PUF domain R3-TTE (Homo sapiens, UniProt Q14671 828-1176, C935T;R936T;Q939E)
# How it was run: as §1
# PUM1 PUF domain R5-KNW = PUM1 PUF domain R5-KNW (Homo sapiens, UniProt Q14671 828-1176, C1007K;R1008N;Q1011W)
# How it was run: as §1
sequence,measurement,setting,value
GGCUAGAACUAGUGGAUCCCCCGGCGCCCGGCGGCUCGAGCCCGGGUAAGUCUAAAUAGUCUGCAUGCCGCCGGGCGCCAUGCCUGCAGGUCGACUCUAGAAAACAUG,binding signal,PUM1 PUF domain R7-KHR,5.64 log2 enrichment (interaction score)
GGCUAGAACUAGUGGAUCCCCCGGCGCCCGGCGGCUCGAGCCCGGGUAAGUGUAAUUAGUCUGCAUGCCGCCGGGCGCCAUGCCUGCAGGUCGACUCUAGAAAACAUG,binding signal,PUM1 PUF domain R3-FYA,4.01 log2 enrichment (interaction score)
GGCUAGAACUAGUGGAUCCCCCGGCGCCCGGCGGCUCGAGCCCGGGUAAGUGUACAUAGUCUGCAUGCCGCCGGGCGCCAUGCCUGCAGGUCGACUCUAGAAAACAUG,binding signal,PUM1 PUF domain R4-PWV,5.39 log2 enrichment (interaction score)
same,binding signal,PUM1 PUF domain R4-APG,0.78 log2 enrichment (interaction score)
GGCUAGAACUAGUGGAUCCCCCGGCGCCCGGCGGCUCGAGCCCGGGUAAGUGUAUAUAGUCUGCAUGCCGCCGGGCGCCAUGCCUGCAGGUCGACUCUAGAAAACAUG,binding signal,PUM1 PUF domain R4-PWV,6.68 log2 enrichment (interaction score)
same,binding signal,PUM1 PUF domain R4-APG,4.91 log2 enrichment (interaction score)
GGCUAGAACUAGUGGAUCCCCCGGCGCCCGGCGGCUCGAGCCCGGGUAAGUGUCAAUAGUCUGCAUGCCGCCGGGCGCCAUGCCUGCAGGUCGACUCUAGAAAACAUG,binding signal,PUM1 PUF domain R5-RGM,2.26 log2 enrichment (interaction score)
GGCUAGAACUAGUGGAUCCCCCGGCGCCCGGCGGCUCGAGCCCGGGUAAGUGUAAAUAGUCUGCAUGCCGCCGGGCGCCAUGCCUGCAGGUCGACUCUAGAAAACAUG,binding signal,PUM1 PUF domain R6-LWM,4.73 log2 enrichment (interaction score)
same,binding signal,PUM1 PUF domain R6-NHW,2.25 log2 enrichment (interaction score)
same,binding signal,PUM1 PUF domain R4-PWV,6 log2 enrichment (interaction score)
same,binding signal,PUM1 PUF domain R4-APG,4.82 log2 enrichment (interaction score)
same,binding signal,PUM1 PUF domain R8-RHM,4.13 log2 enrichment (interaction score)
GGCUAGAACUAGUGGAUCCCCCGGCGCCCGGCGGCUCGAGCCCGGGUAAGUGUAAGUAGUCUGCAUGCCGCCGGGCGCCAUGCCUGCAGGUCGACUCUAGAAAACAUG,binding signal,PUM1 PUF domain R3-TTE,5.3 log2 enrichment (interaction score)
GGCUAGAACUAGUGGAUCCCCCGGCGCCCGGCGGCUCGAGCCCGGGUAAGUGUUAAUAGUCUGCAUGCCGCCGGGCGCCAUGCCUGCAGGUCGACUCUAGAAAACAUG,binding signal,PUM1 PUF domain R5-KNW,2.79 log2 enrichment (interaction score)
same,binding signal,PUM1 PUF domain R5-RGM,3.6 log2 enrichment (interaction score)
